± gives the standard deviation of the averaged measurements. About 5,400 targets were measured; listed, in parts, are those with the largest changes and a random draw of the rest.
Compound: Nc1nc2c(ncn2[C@@H]2O[C@H](COP(=O)(O)OP(=O)(O)OP(=O)(O)O)[C@@H](O)[C@H]2O)c(=O)[nH]1 [guanosine triphosphate]
Assay: NP40-soluble protein abundance relative to vehicle (solubility fold change) (ratio); higher = more soluble protein in presence of GTP
Summary of the method: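 Eight concentrations, 0.1 to 10 mM, were tested on Jurkat crude lysate for 10 min at room temperature and then 3 min at 37 °C, in three independent experiments. The lysate was solubilised with 0.8% NP40 and benzonase, ultracentrifuged, and the supernatant TMT-labelled for LC-MS/MS. Each value is the fold change against the detergent-processed vehicle in its own replicate, from vsn-normalised intensities.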

UniProt Q96FV9, sequence (Q96FV9 whole entry, one chain of several): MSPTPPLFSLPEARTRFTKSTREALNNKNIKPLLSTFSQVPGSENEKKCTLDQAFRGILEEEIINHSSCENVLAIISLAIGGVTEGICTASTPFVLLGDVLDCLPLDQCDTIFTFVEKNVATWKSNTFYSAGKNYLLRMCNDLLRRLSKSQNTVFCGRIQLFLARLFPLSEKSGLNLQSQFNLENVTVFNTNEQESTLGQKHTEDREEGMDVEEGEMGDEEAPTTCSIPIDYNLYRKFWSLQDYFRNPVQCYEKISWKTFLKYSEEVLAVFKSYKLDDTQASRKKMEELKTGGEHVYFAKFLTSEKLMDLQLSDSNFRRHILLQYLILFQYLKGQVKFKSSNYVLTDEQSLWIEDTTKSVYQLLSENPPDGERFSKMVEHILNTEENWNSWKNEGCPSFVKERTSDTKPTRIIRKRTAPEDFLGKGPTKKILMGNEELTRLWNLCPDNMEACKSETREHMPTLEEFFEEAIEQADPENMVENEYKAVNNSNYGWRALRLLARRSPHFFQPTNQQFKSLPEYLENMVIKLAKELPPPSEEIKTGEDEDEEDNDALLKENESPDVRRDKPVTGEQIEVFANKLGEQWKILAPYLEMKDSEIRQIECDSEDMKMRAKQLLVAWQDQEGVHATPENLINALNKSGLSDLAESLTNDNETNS
UniProt Q9Y2Q3, sequence (Q9Y2Q3 whole entry, one chain of several): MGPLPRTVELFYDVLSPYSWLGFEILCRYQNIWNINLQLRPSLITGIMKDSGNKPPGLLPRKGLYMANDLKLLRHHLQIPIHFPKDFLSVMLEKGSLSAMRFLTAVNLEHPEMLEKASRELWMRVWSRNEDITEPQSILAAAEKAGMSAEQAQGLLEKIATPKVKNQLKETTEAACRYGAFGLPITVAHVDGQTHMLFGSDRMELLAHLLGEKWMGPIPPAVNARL
UniProt Q8NEW0, sequence (Q8NEW0 whole entry, one chain of several): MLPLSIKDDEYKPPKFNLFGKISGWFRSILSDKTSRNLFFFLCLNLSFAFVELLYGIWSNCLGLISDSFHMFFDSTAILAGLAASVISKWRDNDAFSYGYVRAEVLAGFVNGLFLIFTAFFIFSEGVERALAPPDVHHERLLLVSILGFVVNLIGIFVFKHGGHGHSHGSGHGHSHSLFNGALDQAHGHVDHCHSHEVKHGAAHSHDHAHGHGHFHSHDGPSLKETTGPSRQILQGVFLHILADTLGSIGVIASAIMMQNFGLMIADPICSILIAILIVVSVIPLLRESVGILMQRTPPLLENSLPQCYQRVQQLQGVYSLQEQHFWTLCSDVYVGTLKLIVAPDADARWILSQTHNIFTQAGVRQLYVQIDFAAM
UniProt Q96ME7, sequence (Q96ME7 whole entry, one chain of several): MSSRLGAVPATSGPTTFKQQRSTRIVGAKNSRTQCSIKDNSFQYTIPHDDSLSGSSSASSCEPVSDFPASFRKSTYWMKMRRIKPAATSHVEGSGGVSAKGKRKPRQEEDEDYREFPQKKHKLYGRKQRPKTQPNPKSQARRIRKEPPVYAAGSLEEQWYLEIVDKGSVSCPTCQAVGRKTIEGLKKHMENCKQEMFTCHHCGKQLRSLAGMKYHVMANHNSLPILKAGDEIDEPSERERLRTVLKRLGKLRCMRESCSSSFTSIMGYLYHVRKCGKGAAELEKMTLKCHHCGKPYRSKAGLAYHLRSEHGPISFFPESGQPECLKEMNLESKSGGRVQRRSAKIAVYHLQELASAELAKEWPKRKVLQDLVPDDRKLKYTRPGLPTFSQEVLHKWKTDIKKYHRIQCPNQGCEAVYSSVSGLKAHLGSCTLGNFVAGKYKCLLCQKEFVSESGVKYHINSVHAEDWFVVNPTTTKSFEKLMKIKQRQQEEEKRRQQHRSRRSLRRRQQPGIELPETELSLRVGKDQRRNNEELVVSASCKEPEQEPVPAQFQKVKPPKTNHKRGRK
UniProt P48444, sequence (P48444 whole entry, one chain of several): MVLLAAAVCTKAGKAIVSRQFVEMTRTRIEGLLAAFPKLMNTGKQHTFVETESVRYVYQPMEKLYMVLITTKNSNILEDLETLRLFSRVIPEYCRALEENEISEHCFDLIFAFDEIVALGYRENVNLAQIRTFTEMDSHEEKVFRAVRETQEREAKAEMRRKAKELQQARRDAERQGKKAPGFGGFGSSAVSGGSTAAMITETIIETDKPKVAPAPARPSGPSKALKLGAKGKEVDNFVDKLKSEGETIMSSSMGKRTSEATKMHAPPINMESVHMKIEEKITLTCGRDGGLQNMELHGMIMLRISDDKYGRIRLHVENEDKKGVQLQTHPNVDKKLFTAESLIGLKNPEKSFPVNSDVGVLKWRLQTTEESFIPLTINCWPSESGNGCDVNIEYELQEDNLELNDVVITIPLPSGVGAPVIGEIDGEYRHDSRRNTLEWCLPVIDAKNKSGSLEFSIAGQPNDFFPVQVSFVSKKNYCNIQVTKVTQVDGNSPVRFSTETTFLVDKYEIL
UniProt P52747, sequence (P52747 whole entry, one chain of several): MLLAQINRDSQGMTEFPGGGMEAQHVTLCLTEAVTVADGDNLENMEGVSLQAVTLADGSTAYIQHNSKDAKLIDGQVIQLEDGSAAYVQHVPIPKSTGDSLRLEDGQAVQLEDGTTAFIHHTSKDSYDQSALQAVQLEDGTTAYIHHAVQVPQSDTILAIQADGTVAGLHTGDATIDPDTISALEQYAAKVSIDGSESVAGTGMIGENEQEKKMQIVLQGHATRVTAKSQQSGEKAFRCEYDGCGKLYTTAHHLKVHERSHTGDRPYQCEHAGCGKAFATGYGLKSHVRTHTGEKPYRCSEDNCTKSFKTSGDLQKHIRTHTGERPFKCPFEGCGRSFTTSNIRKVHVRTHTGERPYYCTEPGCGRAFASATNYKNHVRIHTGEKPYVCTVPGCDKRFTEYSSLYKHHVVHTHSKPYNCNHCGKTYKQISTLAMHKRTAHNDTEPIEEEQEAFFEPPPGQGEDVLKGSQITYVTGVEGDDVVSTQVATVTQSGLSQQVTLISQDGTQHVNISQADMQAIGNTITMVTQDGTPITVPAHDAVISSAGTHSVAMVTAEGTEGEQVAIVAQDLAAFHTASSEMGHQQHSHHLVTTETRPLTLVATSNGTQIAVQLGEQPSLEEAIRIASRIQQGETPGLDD
UniProt Q96GG9, sequence (Q96GG9 whole entry, looked up, one chain of several): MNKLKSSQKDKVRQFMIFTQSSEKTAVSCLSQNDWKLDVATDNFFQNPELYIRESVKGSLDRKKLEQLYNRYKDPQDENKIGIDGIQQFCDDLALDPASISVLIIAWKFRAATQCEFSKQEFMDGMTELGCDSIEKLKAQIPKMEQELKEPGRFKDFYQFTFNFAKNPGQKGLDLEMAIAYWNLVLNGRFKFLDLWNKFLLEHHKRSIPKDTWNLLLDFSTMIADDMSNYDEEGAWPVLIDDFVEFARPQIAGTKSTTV
UniProt Q9H0W9, sequence (Q9H0W9 whole entry, one chain of several): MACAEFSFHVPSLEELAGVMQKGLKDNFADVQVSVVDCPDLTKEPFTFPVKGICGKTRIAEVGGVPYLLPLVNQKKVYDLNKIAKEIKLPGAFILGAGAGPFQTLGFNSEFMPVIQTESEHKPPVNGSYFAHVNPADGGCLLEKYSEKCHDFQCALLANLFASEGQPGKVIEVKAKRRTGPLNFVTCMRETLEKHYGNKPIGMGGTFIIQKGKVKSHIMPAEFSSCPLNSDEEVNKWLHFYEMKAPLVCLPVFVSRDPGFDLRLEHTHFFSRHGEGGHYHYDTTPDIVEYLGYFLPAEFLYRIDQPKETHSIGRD
UniProt Q9BQ39, sequence (Q9BQ39 whole entry, one chain of several): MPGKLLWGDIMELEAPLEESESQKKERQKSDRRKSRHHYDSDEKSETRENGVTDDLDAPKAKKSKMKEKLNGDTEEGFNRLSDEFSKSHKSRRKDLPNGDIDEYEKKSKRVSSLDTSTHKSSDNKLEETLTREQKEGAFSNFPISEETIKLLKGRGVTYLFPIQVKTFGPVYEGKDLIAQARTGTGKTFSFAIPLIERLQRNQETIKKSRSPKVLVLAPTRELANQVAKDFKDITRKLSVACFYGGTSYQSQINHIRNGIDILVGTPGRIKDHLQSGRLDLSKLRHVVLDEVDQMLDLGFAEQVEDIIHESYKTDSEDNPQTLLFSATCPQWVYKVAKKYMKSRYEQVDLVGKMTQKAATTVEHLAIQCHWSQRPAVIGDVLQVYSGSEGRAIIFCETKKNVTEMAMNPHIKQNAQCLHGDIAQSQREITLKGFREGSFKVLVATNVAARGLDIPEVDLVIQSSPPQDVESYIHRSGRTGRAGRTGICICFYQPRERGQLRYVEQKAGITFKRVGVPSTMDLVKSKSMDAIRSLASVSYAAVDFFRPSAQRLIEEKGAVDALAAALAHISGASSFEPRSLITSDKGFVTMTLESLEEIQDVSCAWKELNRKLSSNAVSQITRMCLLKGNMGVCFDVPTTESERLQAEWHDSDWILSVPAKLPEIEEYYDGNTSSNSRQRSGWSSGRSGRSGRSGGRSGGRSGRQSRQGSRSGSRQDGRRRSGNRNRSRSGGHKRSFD
UniProt P04179, sequence (P04179 whole entry, one chain of several): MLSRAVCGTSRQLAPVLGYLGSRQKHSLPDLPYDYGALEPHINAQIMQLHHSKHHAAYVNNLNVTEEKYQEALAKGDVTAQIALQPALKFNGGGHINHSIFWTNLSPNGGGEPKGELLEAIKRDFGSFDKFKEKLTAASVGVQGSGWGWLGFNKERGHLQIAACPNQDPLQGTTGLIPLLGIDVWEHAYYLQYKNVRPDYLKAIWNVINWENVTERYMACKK
UniProt Q9Y624, sequence (Q9Y624 whole entry, one chain of several): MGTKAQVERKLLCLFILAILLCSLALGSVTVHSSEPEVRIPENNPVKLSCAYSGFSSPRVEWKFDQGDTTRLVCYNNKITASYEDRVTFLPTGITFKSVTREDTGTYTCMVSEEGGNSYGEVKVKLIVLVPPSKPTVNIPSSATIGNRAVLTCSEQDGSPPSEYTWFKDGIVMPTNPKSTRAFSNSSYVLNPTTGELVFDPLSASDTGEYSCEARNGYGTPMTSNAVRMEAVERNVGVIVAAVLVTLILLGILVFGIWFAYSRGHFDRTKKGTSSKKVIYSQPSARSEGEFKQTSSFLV

Target	NP40-soluble protein abundance (concentration: 0.1mM)	NP40-soluble protein abundance (concentration: 0.5mM)	NP40-soluble protein abundance (concentration: 1mM)	NP40-soluble protein abundance (concentration: 2mM)	NP40-soluble protein abundance (concentration: 4mM)	NP40-soluble protein abundance (concentration: 6mM)	NP40-soluble protein abundance (concentration: 8mM)	NP40-soluble protein abundance (concentration: 10mM)
F5H136|P17987 (UniProt P17987)	0.988 ± 0.02	1.07 ± 0.086	1.08 ± 0.12	1.11 ± 0.18	1.09 ± 0.2	1.1 ± 0.21	1.06 ± 0.19	1.02 ± 0.2
A6NHB5|A6NHN7|Q14202|Q14202-2 (UniProt Q14202)	1.08 ± 0.056	1.12 ± 0.075	1.18 ± 0.092	1.31 ± 0.14	1.37 ± 0.16	1.4 ± 0.15	1.46 ± 0.15	1.42 ± 0.16
A0A087WVC1|Q9BQ39 (UniProt Q9BQ39)	1.19 ± 0.051	1.25 ± 0.055	1.4 ± 0.089	1.89 ± 0.23	2.57 ± 0.26	3.29 ± 0.3	3.85 ± 0.56	4.45 ± 0.47
E9PF32|H0YAY3|A2RUS2|A2RUS2-2 (UniProt A2RUS2)	1.1 ± 0.17	1.13 ± 0.069	1.05 ± 0.038	1.1 ± 0.19	1.1 ± 0.12	1.1 ± 0.011	1 ± 0.14	1.01 ± 0.11
A0A087WTT6|P62273|P62273-2 (UniProt P62273)	0.92 ± 0.14	0.977 ± 0.14	1.16 ± 0.29	1.1 ± 0.19	0.953 ± 0.29	0.957 ± 0.27	0.663 ± 0.15	0.939 ± 0.29
A0A087WUL0|Q3LXA3 (UniProt Q3LXA3)	0.988 ± 0.11	0.963 ± 0.11	0.978 ± 0.14	0.928 ± 0.12	0.948 ± 0.11	0.96 ± 0.16	0.96 ± 0.1	0.951 ± 0.097
E9PP50|P23528 (UniProt P23528)	0.893 ± 0.054	0.906 ± 0.066	0.894 ± 0.066	0.823 ± 0.076	0.819 ± 0.068	0.839 ± 0.078	0.84 ± 0.066	0.821 ± 0.081
A0A087WWS1|Q96FV9 (UniProt Q96FV9)	1.1 ± 0.016	1.24 ± 0.086	1.41 ± 0.19	1.76 ± 0.41	2.08 ± 0.62	2.26 ± 0.76	2.37 ± 0.83	2.4 ± 0.91
B0YIW6|P48444 (UniProt P48444)	1.06 ± 0.053	1.08 ± 0.078	1.02 ± 0.066	1.01 ± 0.11	1.02 ± 0.1	1.01 ± 0.083	0.975 ± 0.059	0.933 ± 0.067
E9PFN5|Q9Y2Q3 (UniProt Q9Y2Q3)	0.922 ± 0.042	0.934 ± 0.038	0.895 ± 0.036	0.906 ± 0.043	0.887 ± 0.042	0.888 ± 0.031	0.829 ± 0.082	0.86 ± 0.079
E7EN86|P52747|P52747-2|P52747-3 (UniProt P52747)	1.06 ± 0.038	1.03 ± 0.024	0.988 ± 0.058	0.94 ± 0.013	0.988 ± 0.076	0.939 ± 0.055	1.03 ± 0.013	1.02 ± 0.045
A0A0C4DFU2|P04179|P04179-4 (UniProt P04179)	0.85 ± 0.056	0.843 ± 0.071	0.851 ± 0.071	0.839 ± 0.043	0.814 ± 0.045	0.823 ± 0.052	0.734 ± 0.073	0.776 ± 0.07
F5GWT4|Q9H4A3|Q9H4A3-2|Q9H4A3-5|Q9H4A3-6|Q9H4A3-7 (UniProt Q9H4A3)	0.963 ± 0.058	0.99 ± 0.079	1 ± 0.081	0.96 ± 0.07	0.973 ± 0.061	0.978 ± 0.066	0.999 ± 0.074	0.994 ± 0.082
F5H8D7|P18887 (UniProt P18887)	0.976 ± 0.073	1.02 ± 0.085	1.04 ± 0.081	1 ± 0.1	1.03 ± 0.098	1.06 ± 0.1	1.13 ± 0.1	1.1 ± 0.12
B1AL05|H0Y6Y8|H0YBU8|Q8N983|Q8N983-2|Q8N983-3|Q8N983-4|Q8N983-6|Q8N983-7 (UniProt Q8N983)	1.08 ± 0.21	1.07 ± 0.17	1.37 ± 0.45	1.75 ± 0.66	1.71 ± 0.69	1.57 ± 0.65	1.38 ± 0.47	1.59 ± 0.65
A0A0A0MR85|Q03013 (UniProt Q03013)	1.08 ± 0.068	1.07 ± 0.067	1.04 ± 0.078	1.03 ± 0.14	0.929 ± 0.058	0.985 ± 0.071	1 ± 0.11	0.989 ± 0.14
A0A087WY82|Q9Y624|Q9Y624-2 (UniProt Q9Y624)	1 ± 0.041	0.953 ± 0.1	0.979 ± 0.038	0.938 ± 0.059	0.851 ± 0.066	0.952 ± 0.01	0.858 ± 0.076	0.898 ± 0.011
A0A087WT99|Q9H0W9|Q9H0W9-2|E9PPB5|E9PQS1 (UniProt Q9H0W9)	0.993 ± 0.094	0.942 ± 0.069	0.925 ± 0.048	0.899 ± 0.068	0.872 ± 0.058	0.897 ± 0.087	0.901 ± 0.11	0.848 ± 0.053
A0A5E8|Q99501|C9JFI0 (UniProt Q99501)	1.12 ± 0.09	1.17 ± 0.18	1.21 ± 0.1	1.3 ± 0.15	1.3 ± 0.086	1.37 ± 0.075	1.46 ± 0.035	1.38 ± 0.078
F8VU90|Q9NYL4|Q9NYL4-2 (UniProt Q9NYL4)	0.972 ± 0.06	0.968 ± 0.052	1.04 ± 0.018	1.03 ± 0.065	1.05 ± 0.033	0.996 ± 0.078	0.922 ± 0.041	0.995 ± 0.065
A0A0R4J2E2|Q9Y3T6|A0A0D9SG39|E5RHX3|E5RIK1|E5RIQ4 (UniProt Q9Y3T6)	0.88 ± 0.0067	0.877 ± 0.017	0.961 ± 0.019	0.923 ± 0.048	0.94794 ± 0.00022	0.908 ± 0.017	0.89 ± 0.034	0.9192 ± 0.0019
B8ZZU6|E9PBF9|P15336-5|P15336 (UniProt P15336)	0.868 ± 0.086	0.907 ± 0.044	0.969 ± 0.14	0.943 ± 0.078	0.899 ± 0.011	0.899 ± 0.045	0.906 ± 0.1	0.955 ± 0.078
D6RAN8|H7C5U8|Q9P0M9 (UniProt Q9P0M9)	1.09 ± 0.38	1.2 ± 0.5	1.53 ± 0.78	1.81 ± 0.82	1.91 ± 0.83	1.72 ± 0.79	1.64 ± 0.79	1.58 ± 0.84
G3XAG1|Q96ME7|Q96ME7-3 (UniProt Q96ME7)	1.1 ± 0.013	1.17 ± 0.055	1.27 ± 0.04	1.445 ± 0.014	1.74 ± 0.059	1.88 ± 0.079	2.01 ± 0.13	2.17 ± 0.081
C9J8R4|C9JVE2|Q96GG9 (UniProt Q96GG9)	0.935 ± 0.042	0.919 ± 0.034	0.903 ± 0.049	0.889 ± 0.072	0.867 ± 0.048	0.87 ± 0.044	0.842 ± 0.077	0.84 ± 0.084
H0Y362|Q8NEW0 (UniProt Q8NEW0)	1.21 ± 0.043	1.14 ± 0.018	1.14 ± 0.026	1.13 ± 0.1	1.05 ± 0.062	1.05 ± 0.11	1.04 ± 0.055	0.959 ± 0.013

Reference: the supplement of paper PMC6411743
